# The list is not random: actives were taken first. Their share in the collection is about 28%.
# CYP2C9 act – CYP2C9 (human) activation. AID 1024. activation factor at 5 µM. P11712. recombinant CYP2C9, luciferin-H conversion, luminescence; hits give high values; factor 1 = untreated enzyme, 0 = blocked. 96,000 compounds, 1.4% hits;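 active = activation factor of 2 or more for CYP2C9 at a 5 µM dose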;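 note: 0 = sulfaphenazole-blocked wells and 1 = vehicle-only wells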
# Target sequence (P11712 whole entry, looked up): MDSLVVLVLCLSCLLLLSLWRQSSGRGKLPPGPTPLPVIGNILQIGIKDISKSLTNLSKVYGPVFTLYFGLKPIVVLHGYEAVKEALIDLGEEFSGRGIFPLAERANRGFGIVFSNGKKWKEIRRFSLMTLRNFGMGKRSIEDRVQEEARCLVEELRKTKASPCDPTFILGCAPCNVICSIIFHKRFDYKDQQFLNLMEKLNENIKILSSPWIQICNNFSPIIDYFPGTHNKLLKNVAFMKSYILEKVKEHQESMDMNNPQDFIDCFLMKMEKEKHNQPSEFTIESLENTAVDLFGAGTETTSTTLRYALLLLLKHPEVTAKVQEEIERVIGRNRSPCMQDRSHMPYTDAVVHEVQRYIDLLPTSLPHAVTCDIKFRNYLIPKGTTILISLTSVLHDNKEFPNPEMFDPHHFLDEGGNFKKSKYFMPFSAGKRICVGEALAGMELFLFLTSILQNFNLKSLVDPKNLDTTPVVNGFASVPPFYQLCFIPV
# CYP2C19 activ – increases human CYP2C19 enzyme activity; P33261; recombinant CYP2C19, luciferin-H EGE luminescence; hits give high values; 0 = fully inhibited enzyme, 1 = untreated enzyme; activation factor at 5 µM; 96,000 tested, under 10 active; AID 1025;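 active = activation factor of at least 2 at 5 µM in the primary screen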;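 note: 0 = wells with 2.5 mM tranylcypromine and 1 = vehicle-only wells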
# Plk1 PBD FP – Plk1 (human) PBD binding inhibition; AID 693; Plk1 PBD phosphopeptide binding, fluorescence polarization; inhibition, %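 (tested at about 20 µM)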; P53350; 97,000 compounds, 0.13% hits; in the data active = inhibition above about 34%, passing the limit was not always enough
# PLK1 kinase inh – inhibitors of human PLK1 kinase; P53350; recombinant PLK1 kinase, TR-FRET peptide phosphorylation; inhibition, % at 10 µM; 97,000 compounds, 0.53% hits; AID 619;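 active = inhibition of 50% or more in the single-concentration screen; inactive = inhibition below 50%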;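 note: 0% = DMSO max control and 100% = H-89 dihydrochloride min control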
# CYP2C9 inh – human CYP2C9 inhibition; 96,000 compounds, 20% hits; inhibition, % at 5 µM; CYP2C9 Supersomes, luciferin-H conversion, luminescence;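 active = blocking of liver enzyme CYP2C9 beyond about 50% at 5 µM, limit read from the data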
# CYP2C19 inhib – blocks human cytochrome P450 2C19; P33261; CYP2C19 Supersomes, luciferin-H EGE luminescence, 30 min; inhibition, % at 5 µM; 96,000 compounds, 21% hits;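 active = CYP2C19 inhibition above a set limit at 5 µM in the primary screen, cut at about 50% in these data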;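 note: plate controls were negative control wells for no effect and 2.5 mM tranylcypromine positive control for full effect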
# Active calls of the source: *; . = no result given.
SMILES,CYP2C9 act,CYP2C19 activ,Plk1 PBD FP,PLK1 kinase inh,CYP2C9 inh,CYP2C19 inhib
CCN1CCc2c(C#N)c(N3CCCCC3)nc(N3CCOCC3)c2C1,0.3,0.6,11,-3,68*,40
Cn1c(-c2ccc(F)cc2)cnc1SCC(=O)Nc1ccccc1N1CCOCC1,0.5,0.3,13,-9,46,68*
CN(Cc1ccccc1)C(=O)Cn1c(=O)oc2cc(S(=O)(=O)NCc3ccccc3)ccc21,1,0.9,13,-23,4,7
Cc1c(NC(=O)CN2C(=O)c3ccccc3S2(=O)=O)c(=O)n(-c2ccccc2)n1C,.,.,-15,-6,.,.
O=[N+]([O-])c1ccc(CSc2nc3ccccc3o2)cc1,0.8,0.8,33,-6,21,16
Cc1csc(N(C(=O)c2cccc(S(=O)(=O)N3CCCC3)c2)c2ccccc2)n1,1,0.9,-30,-10,-2,13
CN(C)CC(O)COc1cc2ccccc2cc1C(=O)N1CCCCC1 (stereo not given),0.9,0.9,-15,1,14,7
COc1ccc(OC)c(CN2CCN(C(=O)c3cccc4ccccc34)CC2)c1,1.4,0.4,-4,-13,-37,55*
CCOC(=O)N1CCN(c2ccc3nnnn3n2)CC1,1,0.4,10,-3,-2,56*
CC(=O)Nc1cc2c(cc1NC(=O)Cn1nc(-c3ccc4c(c3)OCCO4)ccc1=O)OCCO2,0.6,0.4,-21,2,39,55*
CCN(CC)C(=O)Nc1c(C)n(C)n(-c2ccccc2)c1=O,.,.,14,55*,.,.
O=C1CS/C(=C\S(=O)(=O)c2ccc(Cl)cc2)N1,0.4,0.7,-13,-5,57*,26
COc1ccccc1NC(=O)N(CCCN1CCOCC1)Cc1cc2cc3c(cc2[nH]c1=O)OCO3,0.9,0.8,.,.,8,16
Cc1ccc(NC(=O)O/N=C2\CCCCC2c2ccc([N+](=O)[O-])cc2[N+](=O)[O-])cc1 (stereo not given),0.2,0.6,-20,-7,82*,41
CCC(=O)NS(=O)(=O)c1cccnc1Nc1ccc(Cl)cc1,0,0.8,-16,-8,96*,18
CN(C)c1ccc(-c2nn3c(-c4ccc(Cl)cc4)nnc3s2)cc1,0.7,0.8,.,.,31,20
O=C(NCCCN1CCN(Cc2ccccc2)CC1)c1nnc(Cc2c(F)cccc2Cl)o1,0.4,0.7,4,-8,56*,34
Cc1ccsc1C(=O)OCc1csc(-c2ccccc2)n1,1.1,0.9,3,-6,-6,6
CC(=O)c1cccc(NC(=O)c2csc(-n3nc(C)cc3C(F)(F)F)n2)c1,0.4,0.5,-30,-21,56*,51*
O=C1C2C3C=CC([C@@H]2C(=O)N1Cc1cccnc1)C31CC1 (stereo not given in full),0.9,0.3,-23,-10,6,72*
CCOc1ccccc1N(CC(=O)NCC1CCCO1)C(=O)CCC(=O)Nc1ccccn1 (stereo not given),0.8,0.7,.,.,21,34
CCOC(=O)c1ccc(CNC(=O)Cn2nnc(-c3ccc(C)cc3)n2)o1,0.4,0.8,8,-7,60*,18
COc1ccc(OC)c(C(=O)CSc2nccc(-c3ccc(Br)cc3)n2)c1,0.2,0.9,15,-12,79*,11
CCOC(=O)Cc1c(C)nc2c(-c3ccc(Cl)cc3)c(C)[nH]n2c1=O,0.9,0.4,-23,-5,9,56*
O=C(NC1CCCCC1)n1c(=O)oc2ccc(Cl)cc21,1,0.9,-30,-1,5,13
SMILES,CYP2C9 act,CYP2C19 activ,Plk1 PBD FP,PLK1 kinase inh,CYP2C9 inh,CYP2C19 inhib
CCOc1ccc(C2C=C(c3ccc(F)cc3)Nc3ncnn32)cc1 (stereo not given),0.4,0.6,-17,-14,59*,44
CCCCCCn1c(CN2CCN(C(=O)OCC)CC2)nc2c1c(=O)n(C)c(=O)n2C,.,.,-15,-6,.,.
C1CCN(c2c3c(nc4nnnn24)CCCC3)CC1,1,1.1,-5,-10,0,-9
Cc1ccc(NC(=O)c2ccc(OC(=O)c3ccco3)cc2)cc1,1.1,0.9,-5,-3,-10,10
N#Cc1c2c(c(NCc3cccnc3)n3c1nc1ccccc13)CCC2,0.7,1,0,-9,34,-3
COc1cccc(NC(=O)CC2C(=O)NC3CCCCC3N2C(=O)c2ccc(F)cc2)c1 (stereo not given),0.5,0.8,-15,-13,50,18
